Experimental data taken from PubChem BioAssay (Tox21).
Values joined by “and” are separate entries in the source; they are usually repeats but may differ in a detail not shown here. Equal values may be shown once. Results filed as inconclusive are left out. Active and inactive are the calls of the source. The call rests on the fitted dose curve; in most records, active means well fitted curve in the direction sought with a large enough effect in the repeat runs; inconclusive means weak or mixed curves; inactive means no such curve, though single readings can be large; an effect the other way counts as inactive or inconclusive.

Experiments:
[1] = A CellTox Green Cytotoxicity Assay to monitor cytotoxicity in HEK293 cells - 40 hour (AID 1224871); further: nearly all actives have a fitted effect of over 45% in size
Procedure, shortened: (§1)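 HEK293 cells premixed with CellTox Green dye were seeded at 600 cells/well and left 5 h at 37 C/5% CO2 before pin transfer of 23 nL compound in DMSO. Fluorescence from dye bound to dead-cell DNA was read during 40 h treatment.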

[2] = qHTS RealTime-Glo MT Cell Viability Assay in HEK293 cells - 16 hour (AID 1224872); further: top concentration of the series differs between compounds; nearly all actives have a fitted effect of over 50% in size
Procedure, shortened: (§2)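 Tox21 10K qHTS, HEK293, 600 cells/well, RealTime-Glo reagent co-dispensed with cells; 5 h preincubation, compound by pintool, 37 C, luminescence at 0–40 h.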

[3] = qHTS RealTime-Glo MT Cell Viability Assay in HepG2 cells - 8 hour (AID 1224873); further: nearly all actives have a fitted effect of over 55% in size
Procedure, shortened: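 HepG2 cells mixed with RealTime-Glo MT reagents (NanoLuc plus cell-permeant prosubstrate) were seeded at 600 cells/well, incubated 5 h at 37 C/5% CO2, then pinned with compounds in DMSO; nonlytic luminescence tracked viability during 40 h treatment.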

[4] = qHTS RealTime-Glo MT Cell Viability Assay in HEK293 cells - 40 hour (AID 1224874); settings: RealTime-Glo luminescence; max response: active compounds read low; further: nearly all actives have a fitted effect of over 50% in size
Procedure, shortened: (§3)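 HEK293 cells mixed with RealTime-Glo reagents (NanoLuc plus cell-permeant prosubstrate) at 600 cells/well, preincubated 5 h at 37 C/5% CO2, then given 23 nL compound in DMSO. Nonlytic luminescence from viable cells was read at 0, 8, 16, 24, 32 and 40 h.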

[5] = A CellTox Green Cytotoxicity Assay to monitor cytotoxicity in HEK293 cells - 24 hour (AID 1224875); further: series mostly up to about 77 µM; nearly all actives have a fitted effect of over 45% in size
Procedure, shortened: as §1

[6] = A CellTox Green Cytotoxicity Assay to monitor cytotoxicity in HepG2 cells - 16 hour (AID 1224876); further: nearly all actives have a fitted effect of over 45% in size
Procedure, shortened: (§4)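 HepG2 cells were seeded together with the CellTox Green dye at 600 cells/well, left 5 h at 37 C/5% CO2, then given compounds in DMSO. Fluorescence from dye bound to dead-cell DNA was read repeatedly over 40 h of treatment at 37 C.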

[7] = qHTS RealTime-Glo MT Cell Viability Assay in HepG2 cells - 32 hour (AID 1224877); further: nearly all actives have a fitted effect of over 55% in size
Procedure, shortened: (§5)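 Cells + NanoLuc/prosubstrate dispensed (600 cells/well) → 5 h at 37 C/5% CO2 → compounds in DMSO transferred → 40 h incubation at 37 C, luminescence read at 0, 8, 16, 24, 32, 40 h.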

[8] = A CellTox Green Cytotoxicity Assay to monitor cytotoxicity in HepG2 cells - 24 hour (AID 1224878); further: nearly all actives have a fitted effect of over 45% in size
Procedure, shortened: as §4

[9] = A CellTox Green Cytotoxicity Assay to monitor cytotoxicity in HepG2 cells - 40 hour (AID 1224879); further: nearly all actives have a fitted effect of over 40% in size
Procedure, shortened: as §4

[10] = qHTS RealTime-Glo MT Cell Viability Assay in HEK293 cells - 0 hour (AID 1224880)
Procedure, shortened: as §3

[11] = A CellTox Green Cytotoxicity Assay to monitor cytotoxicity in HEK293 cells - 32 hour (AID 1224881); further: nearly all actives have a fitted effect of over 40% in size
Procedure, shortened: as §1

[12] = A CellTox Green Cytotoxicity Assay to monitor cytotoxicity in HepG2 cells - 0 hour (AID 1224882); further: nearly all actives have a fitted effect of over 35% in size
Procedure, shortened: as §4

[13] = A CellTox Green Cytotoxicity Assay to monitor cytotoxicity in HepG2 cells - 32 hour (AID 1224883); further: nearly all actives have a fitted effect of over 50% in size
Procedure, shortened: as §4

[14] = A CellTox Green Cytotoxicity Assay to monitor cytotoxicity in HEK293 cells - 8 hour (AID 1224884); further: nearly all actives have a fitted effect of over 35% in size
Procedure, shortened: as §1

[15] = qHTS RealTime-Glo MT Cell Viability Assay in HepG2 cells - 16 hour (AID 1224885); further: nearly all actives have a fitted effect of over 50% in size
Procedure, shortened: as §5

[16] = qHTS RealTime-Glo MT Cell Viability Assay in HEK293 cells - 24 hour (AID 1224886)
Procedure, shortened: as §2

[17] = qHTS RealTime-Glo MT Cell Viability Assay in HEK293 cells - 8 hour (AID 1224887)
Procedure, shortened: as §3

[18] = A CellTox Green Cytotoxicity Assay to monitor cytotoxicity in HEK293 cells - 16 hour (AID 1224888); further: nearly all actives have a fitted effect of over 35% in size
Procedure, shortened: as §1

[19] = qHTS RealTime-Glo MT Cell Viability Assay in HepG2 cells - 0 hour (AID 1224889); further: nearly all actives have a fitted effect of over 50% in size
Procedure, shortened: as §5

[20] = A CellTox Green Cytotoxicity Assay to monitor cytotoxicity in HepG2 cells - 8 hour (AID 1224890); further: nearly all actives have a fitted effect of over 45% in size
Procedure, shortened: as §4
On the % scale 0 is the no-effect control and ±100 the full control effect.

C=CCCCCCCCCC=O
inactive: Potency [1] | Potency [2] | Potency [3] | max response [4] -1.95% | Potency [5] | Potency [6] | Potency [7] | Potency [8] | Potency [9] | Potency [10] | Potency [11] | Potency [12] | Potency [13] | Potency [14] | Potency [15] | Potency [16] | Potency [17] | Potency [18] | Potency [19] | Potency [20]

COc1ccccc1OCC(O)CN1CCN(CC(=O)Nc2c(C)cccc2C)CC1 (stereo unspecified)
inactive: Potency [1] | Potency [2] | Potency [3] | max response [4] -12.4% | Potency [5] | Potency [6] | Potency [7] | Potency [8] | Potency [9] | Potency [10] | Potency [11] | Potency [12] | Potency [13] | Potency [14] | Potency [15] | Potency [16] | Potency [17] | Potency [18] | Potency [19] | Potency [20]

CC/C=C\CCOC(C)=O
inactive: Potency [1] | Potency [2] | Potency [3] | max response [4] -1.39% | Potency [5] | Potency [6] | Potency [7] | Potency [8] | Potency [9] | Potency [10] | Potency [11] | Potency [12] | Potency [13] | Potency [14] | Potency [15] | Potency [16] | Potency [17] | Potency [18] | Potency [19] | Potency [20]

C[N+](C)(C)CCCCCC[N+](C)(C)C
inactive: Potency [1] | Potency [2] | Potency [3] | max response [4] 3.71% and 1.42% | Potency [5] | Potency [6] | Potency [7] | Potency [8] | Potency [9] | Potency [10] | Potency [11] | Potency [12] | Potency [13] | Potency [14] | Potency [15] | Potency [16] | Potency [17] | Potency [18] | Potency [19]

O=Cc1cccc([N+](=O)[O-])c1
inactive: Potency [1] | Potency [2] | Potency [3] | max response [4] 5.4% | Potency [5] | Potency [6] | Potency [7] | Potency [8] | Potency [9] | Potency [10] | Potency [11] | Potency [12] | Potency [13] | Potency [14] | Potency [15] | Potency [16] | Potency [17] | Potency [18] | Potency [19] | Potency [20]

NS(=O)(=O)c1cc(C(=O)O)cc(N2CCCC2)c1Oc1ccccc1
inactive: Potency [1] | Potency [2] | Potency [3] | max response [4] -15.6% | Potency [5] | Potency [6] | Potency [7] | Potency [8] | Potency [9] | Potency [10] | Potency [11] | Potency [12] | Potency [13] | Potency [14] | Potency [15] | Potency [16] | Potency [17] | Potency [18] | Potency [19] | Potency [20]

Nc1c[n+](N2CCOCC2)no1
inactive: Potency [1] | Potency [2] | Potency [3] | max response [4] 0.673% | Potency [5] | Potency [6] | Potency [7] | Potency [8] | Potency [9] | Potency [10] | Potency [11] | Potency [12] | Potency [13] | Potency [14] | Potency [15] | Potency [16] | Potency [17] | Potency [18] | Potency [19]

CC(=O)OCC(CCn1cnc2cnc(N)nc21)COC(C)=O
inactive: Potency [1] | Potency [2] | Potency [3] | max response [4] -0.0813% | Potency [5] | Potency [6] | Potency [7] | Potency [8] | Potency [9] | Potency [10] | Potency [11] | Potency [12] | Potency [13] | Potency [14] | Potency [15] | Potency [16] | Potency [17] | Potency [18] | Potency [19]

Cc1ccc(C#N)cc1
inactive: Potency [1] | Potency [2] | Potency [3] | max response [4] 6.96% | Potency [5] | Potency [6] | Potency [7] | Potency [8] | Potency [9] | Potency [10] | Potency [11] | Potency [12] | Potency [13] | Potency [14] | Potency [15] | Potency [16] | Potency [17] | Potency [18] | Potency [19] | Potency [20]

O=C[C@H](O)[C@@H](O)[C@H](O)[C@H](O)CO
inactive: Potency [1] | Potency [2] | Potency [3] | max response [4] 17.2% | Potency [5] | Potency [6] | Potency [7] | Potency [8] | Potency [9] | Potency [10] | Potency [11] | Potency [12] | Potency [13] | Potency [14] | Potency [15] | Potency [16] | Potency [17] | Potency [18] | Potency [19] | Potency [20]

Cc1cccn2c(=O)c(-c3nnn[nH]3)cnc12
inactive: Potency [1] | activity change, negative = cytotoxicity [2] 2% [at 15.8 µM] | viability change, negative = cytotoxic [3] -11% [at 15.8 µM] | max response [4] 1.37% | activity change [5] 11.9% [at 15.8 µM, active compounds read high] | cytotoxicity increase [6] 6.14% [at 15.8 µM] | activity change, negative = cytotoxic [7] 3.38% [at 15.8 µM] | cytotoxicity [8] 3.1% [at 15.8 µM] | cytotoxicity increase [9] 1.54% [at 15.8 µM] | activity change, negative = cytotoxicity [10] 7.45% [at 15.8 µM] | Potency [11] | cytotoxicity [12] 0.312% [at 15.8 µM] | cytotoxicity increase [13] 2.82% [at 15.8 µM] | cytotoxicity increase [14] 9.95% [at 15.8 µM] | activity change, negative = cytotoxic [15] -6.35% [at 15.8 µM] | activity change, negative = cytotoxicity [16] 2.84% [at 15.8 µM] | activity change, negative = cytotoxicity [17] -0.563% [at 15.8 µM] | activity change [18] 17.3% [at 15.8 µM, active compounds read high] | activity change, negative = cytotoxicity [19] -3.79% [at 15.8 µM]

O=c1[nH]c(=O)n([C@H]2C[C@H](O)[C@@H](CO)O2)cc1I
inactive: Potency [1] | Potency [2] | Potency [3] | max response [4] 5.93% | Potency [5] | Potency [6] | Potency [7] | Potency [8] | Potency [9] | Potency [10] | Potency [11] | Potency [12] | Potency [13] | Potency [14] | Potency [15] | Potency [16] | Potency [17] | Potency [18] | Potency [19] | Potency [20]

C=C(C)CS(=O)(=O)O
inactive: Potency [1] | Potency [2] | Potency [3] | max response [4] -0.0402% | Potency [5] | Potency [6] | Potency [7] | Potency [8] | Potency [9] | Potency [10] | Potency [11] | Potency [12] | Potency [13] | Potency [14] | Potency [15] | Potency [16] | Potency [17] | Potency [18] | Potency [19] | Potency [20]
